Source: the supplement of paper PMC13380429

Test system: Vero E6 infected with SARS-CoV-2
Assay: inhibition of SARS-CoV-2 cytopathic effect; higher = more antiviral protection, active = above 15
Conditions: 48 h

Measured: inhibition of SARS-CoV-2 cytopathic effect

N[C@@H](Cc1c[nH]c2ccccc12)C(=O)O [tryptophan]
inactive: 1 nM -6.32% | 8.33 nM -7.31% | 100 nM -3.29% | 833.33 nM -4.07% | 10000 nM -10.4%

CC1=C(/C=C/C(C)=C/C=C/C(C)=C/C(=O)O)C(C)(C)CCC1 [tretinoin]
inactive: 1 nM 1% | 8.33 nM -1.08% | 100 nM -0.09% | 833.33 nM 2.67% | 10000 nM 7.6%

O=[N+]([O-])c1cc(O)c(O)c([N+](=O)[O-])c1
inactive: 1 nM -0.65% | 8.33 nM -3.05% | 100 nM -3.12% | 833.33 nM 1.93% | 10000 nM -3.2%

C[C@H]1O[C@@H](n2cc(F)c(=O)[nH]c2=O)[C@H](O)[C@@H]1O [doxifluridine]
inactive: 1 nM -2.13% | 8.33 nM -1.63% | 100 nM 1.63% | 833.33 nM -0.27% | 10000 nM -0.71%

CN[C@@H](C)[C@H]1[C@H](O)C[C@@]2(C)[C@@H]3CC[C@H]4C(C)(C)[C@@H](NC)CC[C@@]45C[C@@]35CC[C@]12C [cyclovirobuxin-D]
inactive: 1 nM -0.38% | 8.33 nM 2.73% | 100 nM 3.9% | 833.33 nM 2.48% | 10000 nM -7.38%

CCCn1cnc2c1c(=O)n(CCCCC(C)=O)c(=O)n2C [propentofylline]
inactive: 1 nM 0.84% | 8.33 nM 2.46% | 100 nM 1.32% | 833.33 nM 2.05% | 10000 nM 0.29%

Nc1cc(C(Cl)=C(Cl)Cl)c(S(N)(=O)=O)cc1S(N)(=O)=O [clorsulon]
inactive: 1 nM -0.52% | 8.33 nM 2.04% | 100 nM 2.84% | 833.33 nM -0.01% | 10000 nM -2.69%

CCOC(=O)Nc1cc2c(c(N)n1)N=C(c1ccccc1)[C@H](C)N2 [mivobulin]
inactive: 1 nM 3.19% | 8.33 nM 0.16% | 100 nM 1.34% | 833.33 nM 1.06% | 10000 nM -0.59%

Nc1nc(OCc2ccccc2)c2nc[nH]c2n1 [O6-benzylguanine]
inactive: 1 nM 2.66% | 8.33 nM 2.87% | 100 nM -5.93% | 833.33 nM -3.87% | 10000 nM -1.55%

Cc1nc2cnc3ccc(C#Cc4cccnc4)cc3c2n1-c1ccc(C(C)(C)C#N)cc1
inactive: 1 nM -1.65% | 8.33 nM 8.23% | 100 nM -1.48% | 833.33 nM -1.07% | 10000 nM -1.26%

CC(C)NCCN(C(C)C)S(=O)(=O)c1ccc(Cl)cc1Cl
inactive: 1 nM 1.45% | 8.33 nM -1.25% | 100 nM 0.74% | 833.33 nM -2.09% | 10000 nM -5.49%

CC1(C)S[C@@H]2[C@H](NC(=O)[C@H](C(=O)O)c3ccsc3)C(=O)N2[C@H]1C(=O)O [ticarcillin]
inactive: 1 nM -0.59% | 8.33 nM -1.04% | 100 nM -1.79% | 833.33 nM 0.92% | 10000 nM -2.66%

Nc1ccc(/N=N/c2ccccc2)c(N)n1 [phenazopyridine]
inactive: 1 nM 1.34% | 8.33 nM 0.46% | 100 nM 0.72% | 833.33 nM 1.24% | 10000 nM 0.27%

Cc1c(C(=O)Nc2ccc(N3C[C@@H](C)O[C@@H](C)C3)nc2)cccc1-c1ccc(OC(F)(F)F)cc1 [sonidegib]
inactive: 1 nM 1.64% | 8.33 nM -0.28% | 100 nM -1.14% | 833.33 nM -2.32% | 10000 nM -7.02%

CS(=O)(=O)Nc1ccc2oc3c(OC(F)F)ccc(C(=O)Nc4c(Cl)cncc4Cl)c3c2c1 [oglemilast]
inactive: 1 nM -1% | 8.33 nM 0.83% | 100 nM 1.63% | 833.33 nM 0.94% | 10000 nM 1.89%

c1ccc2c(CCNc3ccc(Nc4ccncc4)cc3)c[nH]c2c1 [serdemetan]
active: 10000 nM 22.1%
inactive: 1 nM -2.3% | 8.33 nM -1.01% | 100 nM -2.55% | 833.33 nM -0.64%

N#Cc1ccc(COC[C@H]2O[C@@H](n3c(NCc4ccc(Cl)c(Cl)c4)nc4c(N)ncnc43)[C@H](O)[C@@H]2O)cc1
inactive: 1 nM 2.98% | 8.33 nM -0.66% | 100 nM -1.89% | 833.33 nM -0.44% | 10000 nM -3.34%

Oc1cc(CNC(=S)/C=C/c2cc(O)c(O)c(Br)c2)cc(O)c1O
active: 10000 nM 19.8%
inactive: 1 nM 0.9% | 8.33 nM 0.99% | 100 nM 2.87% | 833.33 nM 5.44%
